Compounds with a hit are over-represented: about 2.1% of the library has one in this group of screens.
D2 PAM-1 = positively modulates the human D2 dopamine receptor allosterically | P14416 | HEK293 T-REx D2, calcium flux, EC20 dopamine potentiation | potentiation, % at 10 µM | hit rate 0.34% among 340,000 | AID 485347;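 active means potentiation over 3 SD above the plate norm, cut at about 30% in these data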
Target sequence (P14416 whole entry, looked up): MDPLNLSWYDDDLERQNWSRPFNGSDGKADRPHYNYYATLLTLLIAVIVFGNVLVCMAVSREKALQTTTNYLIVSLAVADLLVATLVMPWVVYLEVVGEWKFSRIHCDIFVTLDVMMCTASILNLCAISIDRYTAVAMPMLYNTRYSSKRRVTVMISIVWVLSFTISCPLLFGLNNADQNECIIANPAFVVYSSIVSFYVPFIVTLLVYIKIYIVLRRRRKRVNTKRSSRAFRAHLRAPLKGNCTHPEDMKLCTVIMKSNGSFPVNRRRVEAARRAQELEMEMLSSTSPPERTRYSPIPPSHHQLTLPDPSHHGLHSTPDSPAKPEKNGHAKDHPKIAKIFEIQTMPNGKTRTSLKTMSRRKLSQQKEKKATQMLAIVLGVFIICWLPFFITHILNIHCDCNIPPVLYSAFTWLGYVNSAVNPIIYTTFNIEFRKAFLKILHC
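Cells plated with tetracycline inducer and held overnight at 30 C; calcium dye loaded 30–90 min at room temperature; baseline taken, compound added and read 180 s; EC20 dopamine then added and read 180 s.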
D2 antag = antagonists of human D2 dopamine receptor; inhibition, % at 10 µM; AID 485344; hit rate 2% among 340,000; HEK293 TREx D2 cells, calcium flux, dopamine EC80; in the data active means inhibition above about 30%; inactive means below that, where a call was filed
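HEK293 T-REx D2 cells, tet-induced, calcium dye no-wash. Cpd pintool add, 180 s kinetic, then EC80 DA, 180 s kinetic. Ca flux read.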
D2 ag-1 = activates the human D2 dopamine receptor; P14416; HEK293 T-REx D2 cells, calcium flux agonist mode; activation, % at 2 µM; hit rate 0.53% among 340,000; AID 485358;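 active means activation over 3 SD above normal in the single-dose calcium agonist read, cut at about 30% in these data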
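Agonism scored from kinetic calcium signal (1 read/sec, 180 s) following compound pin transfer, after a 10 s baseline. Cells: HEK293 Trex line expressing inducible D2 receptor coupled to calcium, dye-loaded after overnight culture at 30 C.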
D2 ag-2 = human D2 receptor agonism in beta-arrestin assay. DiscoveRx PathHunter D2 beta-arrestin, luminescence, 90 min; 100% = 57 uM dopamine signal. activation, % (concentration not given with the values). hit rate 0.084% among 360,000; in the data active means activation above about 40%; inconclusive means between about 15% and that limit
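Agonist mode: compounds alone added to overnight-plated D2 PathHunter cells for 90 min at 37 C, with 57 uM final dopamine (EC100) defining full response. Beta-arrestin recruitment detected by chemiluminescent reagent, read after 1 h at ambient temperature.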
LDHA inh = blocks human lactate dehydrogenase A. activity change, % (values are at about 110 or 230 µM). purified LDHA, NADH/diaphorase-resazurin fluorescence; stronger effect = lower value. hit rate 0.15% among 480,000. P00338; in the data active means activity change below about -30%; inconclusive means mostly about -25% to -30%
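Remaining NADH was detected by diaphorase (0.133 mg/mL) converting 37 µM resazurin to fluorescent resorufin, read at 0 and 20 minutes. The preceding 5-minute room-temperature reaction used 2 nM LDHA, 0.2 mM sodium pyruvate and 0.06 mM NADH at pH 7.4.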
D2 PAM-2 = potentiates the human D2 dopamine receptor allosterically | P14416 | DiscoveRx D2 beta-arrestin cells, luminescence, 90 min; 100% = 57 uM dopamine signal | potentiation, % (test concentration not listed) | hit rate 0.23% among 360,000 | AID 624464; in the data active means potentiation above about 50%; inconclusive means mostly about 30% to 49%
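D2 cells co-treated with compound plus 50 nM dopamine (EC20) for 90 min at 37 deg C to detect potentiation. Beta-arrestin recruitment was read as enzyme-fragment luminescence after 1 h at ambient temperature. Full response was set by 57 uM dopamine.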
Numbers stand for hits; n = inactive; u = inconclusive; x = no result shown.

SMILES	D2 PAM-1	D2 antag	D2 ag-1	D2 ag-2	LDHA inh	D2 PAM-2
C[N+]1(CC(=O)Nc2ccc(F)cc2)CCN(C(=O)c2ccco2)CC1	43	n	n	n	n	n
CN(C)/C=N/c1cc(=O)[nH]c(=O)n1Cc1ccccc1	n	40	n	n	n	n
O=C(CN1CCN(S(=O)(=O)c2ccccc2F)CC1)N1CCc2ccccc2C1	x	x	x	n	-47	n
COc1cc(NC(=O)c2ccc3c(c2)OCO3)ccc1NC(=O)C(C)C	n	64	n	n	n	n
O=C(CN1C(=O)S/C(=C\c2ccc(F)cc2)C1=O)Nc1ccc2oc(=O)ccc2c1	x	x	x	x	n	x
CS(=O)(=O)c1ccc(NCC2CCCO2)c([N+](=O)[O-])c1 (stereo not drawn)	125.3	n	n	n	n	n
Fc1cccc(CSc2ncnc3c2oc2ccccc23)c1	n	30.5	n	n	n	n
CC(C)C(NC(=O)c1ccc(C(C)(C)C)cc1)C(=O)Nc1cccc(S(N)(=O)=O)c1 (stereo not drawn)	37.2	n	n	n	n	n
Nc1nc2c(s1)CCc1c-2cnn1-c1ccccc1	n	n	n	40	n	n
COc1cccc(NC(=O)c2cc3c(=O)n(C)c4ccccc4c3n2C)c1	n	x	n	x	n	x
CC(=O)N1CCN(C(=O)c2cc(S(=O)(=O)N(C)Cc3ccccc3)ccc2Cl)CC1	n	30	n	n	n	n
Nc1cc(=O)[nH]c(=O)n1Cc1ccccc1	n	n	n	n	n	n
CCCc1cc(=O)n2nc(N3CCC(C(=O)Nc4c(F)c(F)c(F)c(F)c4F)CC3)sc2n1	n	38	n	n	n	n
CSCc1ccc(C(=O)Nc2ccccc2C(F)(F)F)cc1	x	x	x	x	n	x
O=C1ON=C(c2ccccc2)/C1=C/c1ccc(OS(=O)(=O)c2ccccc2)cc1	n	n	n	n	-39	n
Cn1nnc(NC(=O)CSc2nnnn2-c2ccc(F)cc2)n1	x	x	x	n	n	n
COc1cccc(-c2nc(-c3ccccc3)c(-c3ccccc3)[nH]2)c1OCC(=O)O	n	n	n	n	n	65
c1csc(-c2nnc(NC3CCCCC3)c3ccccc23)c1	n	43	n	n	n	n
CCSC1=NSC2=NC(=O)/C(=C\c3coc4ccccc4c3=O)C(=N)N12	n	n	99.6	n	n	u
c1csc(-c2nc(NC3CC3)c3ccccc3n2)c1	x	x	x	x	n	x
Cc1c(/C=C(\C#N)C(=O)NCc2ccccc2)cc(C#N)n1C	n	36.5	n	n	n	n
COC(=O)c1ccc(CN2CCCC(CO)(Cc3ccccc3F)C2)cc1 (stereo not drawn)	n	84	n	n	n	n
c1coc(C(CNC2CCCC2)N2CCCC2)c1 (stereo not drawn)	x	x	x	x	n	x
CCc1c(/C(=N/O)c2ccc(C)cc2)oc2ccc3c(C)cc(=O)oc3c12	x	x	x	x	n	x
CCCNCC1C(Oc2ccc(Cl)cc2)C(=O)N1c1ccccc1C (stereo not drawn)	n	51	n	n	n	n
SMILES	D2 PAM-1	D2 antag	D2 ag-1	D2 ag-2	LDHA inh	D2 PAM-2
CCc1cc(C(=O)OC)c(NC(=O)CC2SC(N)=NC2=O)s1 (stereo not drawn)	n	31	n	n	n	n
CSc1ccc(CN2CCC(Cc3ccccc3)CC2)cc1	n	31	n	n	n	n
O=C(c1cccc(C(F)(F)F)c1)C1CCCN(C(=O)Cn2cncn2)C1 (stereo not drawn)	n	n	n	n	n	n
Clc1ccc(CN2CCC(c3ccccc3)CC2)cc1	n	85	n	n	n	n
O=C1CCCN1Cc1ccccc1	n	30	n	n	n	n
Cn1cc(C(=O)N2CCc3ccccc3C2)c(=O)c2cc(S(=O)(=O)N3CCCCC3)ccc21	n	n	n	x	x	x
CCC(C)(C)NC(=O)CN(C(=O)CCC(=O)Nc1nccs1)c1ccccc1C	n	39	n	n	n	n
CCN1CCN(CCOc2ccc(Cl)cc2)CC1	n	n	n	n	-34	n
COc1cccc(C(=O)NCCN2CCN(c3ccc(Cl)cc3)CC2)c1	x	x	x	x	n	x
CC(C)(C)n1nnnc1SCc1coc(-c2ccccc2)n1	x	x	x	x	n	x
Cc1oc(-c2ccccc2F)nc1CSCC(=O)NCc1ccc2c(c1)OCO2	33	n	n	n	n	n
Cn1c(CSCc2ccc(Cl)c(Cl)c2)nnc1SCC(=O)Nc1nccs1	n	n	n	u	n	70
Cc1ccc(-n2ncc3c(=O)n(CC(=O)NCc4ccco4)cnc32)cc1	31	n	n	n	n	n
CCNC(=S)Nc1ccc(N(c2ccccc2)C(C)C)cc1	n	n	n	n	n	n
CCOC(=O)Cc1cc(=O)n2[nH]c(C)c(-c3ccc(OC)cc3)c2n1	30.8	n	n	n	n	n
COC(=O)c1ccc(CNCc2ccco2)o1	x	x	x	x	n	x
COc1ccc(CCN2CC(C(=O)NCCc3cccnc3)CCC2=O)cc1 (stereo not drawn)	n	32	n	n	n	n
Cc1cc(C[n+]2cc(Br)ccc2N)c2ncccc2c1	n	32	n	n	n	n
COC(=O)c1cc(S(=O)(=O)N2CCC(c3cc(OC)ccc3OC)C2)c[nH]1 (stereo not drawn)	83	n	n	n	n	n
CC(=O)CCCCn1c(=O)c2c(ncn2C)n(C)c1=O	n	n	n	n	n	n
O=C(CCc1ccc(Oc2cc([N+](=O)[O-])cc([N+](=O)[O-])c2)cc1)Nc1cccc(Cl)c1	n	n	n	u	n	64
O=C(CCC(=O)c1ccc(F)cc1)Nc1ccccc1-c1ccccc1	x	x	x	x	n	x
COc1ccc(S(=O)(=O)N(C)C)cc1NC(=O)c1ccc2c(c1)NC(=O)C(C)S2 (stereo not drawn)	n	77	n	n	n	n
C=C(C)COc1cc(C)cc2oc(=O)c(CC(=O)NCCc3ccc(S(N)(=O)=O)cc3)c(C)c12	x	x	x	x	n	x
COc1ccccc1-n1[nH]c(C)c(Cc2ccccc2Cl)c1=O	x	x	x	x	-44	x
COc1ccc(CCNc2nc(-c3ccccc3)cs2)cc1OC	x	x	x	x	n	x

From PubChem
